# In all, about 360,000 compounds went through this assay and about 7,300 (2%) were called active. The full list was thinned out, with actives kept by preference. Values without a mark were called inactive. Cut-off read from the data, not from the text of the source: active = inhibition above about 50%; inactive = the rest.
# Experiment: inhibitors of TWEAK-Fn14 signaling, primary screen, luciferase reporter cells, uHTS (AID 1159606)
# Conditions: TWEAK-stimulated Fn14 reporter cells, luciferase luminescence, 8 h; at 10 µM; hits give high values
row,SMILES,inhibition
1,CCOC(=O)N1CCC(NC(=O)c2ccc3nc(N4CCOCC4)sc3c2)CC1,18.3%
2,O=C(Nc1ccc(OC(F)(F)F)cc1)c1ccc2c(c1)no[n+]2[O-],60.4% (active)
3,COCCOC(=O)c1c(C)oc2cc(Br)c(OCC(N)=O)cc12,-6.98%
4,CCCn1c(N)c(N(CCOC)C(=O)C2CCCC2)c(=O)[nH]c1=O,-6.44%
5,CC1(C)O[C@@H]2CC3C4C[C@H](F)C5=CC(=O)C=CC5(C)C4C(O)CC3(C)[C@]2(C(=O)CO)O1 (some centres not stated),-4.61%
6,O=c1c(/C=N/O)coc2ccc(Cl)cc12,-3.08%
7,CCOc1cc(/C=N/NC(=O)OC)ccc1OCCSc1ccc(Cl)cc1,10.4%
8,CCOC(=O)C1CCCCN1Cc1ccc(OC)c(OC)c1OC (configuration not stated),-2.28%
9,COc1ccccc1Cc1c(-c2ccc(Cl)cc2)nc2c3ccccc3ccn12,-9.82%
10,CSc1nnc(CNC(=O)c2ccccc2)n1-c1ccc(F)cc1,23.6%
11,CCCCCc1ccc(-c2ccc(C(=O)O)cc2)nc1,87.5% (active)
12,COc1cc([N+](=O)[O-])ccc1NC(=S)N1CCN(c2ccccn2)CC1,-16.1%
13,Cc1cc(CNC(=O)C2CCC(=O)N(CCc3ccc(Cl)cc3)C2)no1 (configuration not stated),0.87%
14,COc1ccc(NC(=O)CN2C(=O)NC(C)(c3ccccc3)C2=O)cn1 (configuration not stated),-0.71%
15,CCCc1c(-c2ccccc2F)ncn1Cc1ccccc1OC,2.25%
16,c1ccc(C(=NNc2nc3ccccc3s2)c2ccccn2)cc1,44.1%
17,O=C(NCc1ccccc1Cl)c1csc([C@@H]2O[C@H](CO)[C@@H](O)[C@H]2O)n1,-0.12%
18,COc1ccc(-n2ncc3c(SCC(=O)NNC(C)=O)ncnc32)cc1,14.6%
19,COc1ccc(NC(=O)C(Br)C(C)C)cc1 (configuration not stated),-6.35%
20,COc1ccc(OC)c(C(=O)c2coc3ccc(O)c(CN4CCOCC4)c23)c1,28.4%
21,COc1ccc(/C=C/c2noc(-c3ccccc3OC(C)=O)n2)cc1,48.5%
22,S=c1[nH]nc(-c2ccco2)n1/N=C/c1ccc(Br)s1,-5.12%
23,COc1cc(C(O)c2nc(-c3cnn(C)c3)cs2)ccc1F (configuration not stated),-2.28%

row,SMILES,inhibition
1,CCCCCc1c(-c2ccc(OC)c(OC)c2)ncn1CCc1ccccc1OC,62.6% (active)
2,Cc1ccc(-c2nc(-c3cccnc3)sc2CC(=O)Nc2ccc(C)c(Cl)c2)cc1,-0.71%
3,Nc1ccc(C(=O)N2CCN(S(=O)(=O)c3ccc(Cl)cc3)CC2)cc1[N+](=O)[O-],-5.64%
4,O=C1C2C3C=CC(C4CC34)C2C(=O)N1c1nccs1 (configuration not stated),17.6%
5,COc1ccc(NC(=O)C2C3CCC(O3)C2C(=O)O)cc1OC (configuration not stated),2.27%
6,COc1cc(C#Cc2ccc3cc(CCCO)oc(=O)c3c2)cc(OC)c1,18.9%
7,O=C(CN1C(=O)NC(Cc2c[nH]c3ccccc23)C1=O)Nc1ccccc1C(F)(F)F (configuration not stated),29.8%
8,C=C(C)C(=O)O[C@H]1C/C(C)=C\C(=O)/C=C(\C)[C@H](O)[C@@H]2OC(=O)C(=C)[C@@H]21,68.2% (active)
9,CCc1nc2cccnc2n1-c1ccc(C(=O)O)cc1,2.68%
10,O=C(CNS(=O)(=O)c1cccc(C(F)(F)F)c1)Nc1ccccc1F,-3.29%
11,CC(=O)c1ccc(N2CCN(CC(O)c3ccccc3)CC2)cc1 (configuration not stated),15.1%
12,O=S(=O)(NCC1CCCO1)c1cnc(Cl)c(Cl)c1 (configuration not stated),61.4% (active)
13,O=C1NC[C@H](CCCCN2C[C@H](Cc3ccccc3)N(Cc3ccccc3)C(=O)C2=O)N(CCc2ccc(O)cc2)C1=O,-9.13%
14,Cc1nn(Cc2ccc(F)cc2)c(C)c1NC(=O)c1noc2c1CCc1ccccc1-2,60.1% (active)
15,O=C(CN1CCN(c2ccccc2F)CC1)c1ccc2c(c1)OCO2,-7.75%
16,O=C(CC(O)(C(F)(F)F)C(F)(F)F)Nc1ccc(Cl)c(Cl)c1,56.3% (active)
17,O=S1(=O)CC(N2CCSCC2)CN1Cc1cn(Cc2cccc(Cl)c2)nn1 (configuration not stated),0.68%
18,CSc1ncccc1C(=O)Nc1ccc2c(c1)OCO2,1.24%
19,COc1ccc(C2CC(c3cccc(OC)c3)=NN2c2ccc(S(N)(=O)=O)cc2)cc1 (configuration not stated),-3.98%
20,Cc1cccc(NC(=O)/C=C/c2ccc3c(c2)OCO3)n1,23.5%
21,CC1CCCCC1NC(=O)CN1CCC(O)(c2ccc3c(c2)OCO3)CC1 (configuration not stated),3.52%
22,CCOC(=O)C1CCCN(C(=O)COc2ccc(N(C)S(=O)(=O)c3ccc(C)cc3)cc2)C1 (configuration not stated),9.89%
23,Cc1nn(-c2ccccc2)c(C)c1NC(=O)COc1ccc(Cl)cc1Cl,86.4% (active)

row,SMILES,inhibition
1,COc1ccc(-n2ncc3c(N4CCCc5ccccc54)ncnc32)cc1,58.1% (active)
2,Cc1cccc(C)c1-n1nnnc1C1(C)CCC(=O)N1CCOc1ccccc1 (configuration not stated),-0.09%
3,O=C(NC1CCN(S(=O)(=O)c2ccc(F)cc2)CC1)c1ccccc1,-13.3%
4,CN1CCN(C(=O)CCc2ncc(C(F)(F)F)cc2Cl)CC1,-4.72%
5,O=C1C2C3C=CC(C3)C2C(=O)N1c1ccc(-c2nc3ccccc3c(=O)o2)cc1 (configuration not stated),-0.15%
6,O=[N+]([O-])c1cc2ccccc2nc1-c1ccccc1,-7.41%
7,CCCc1cc(C(=O)Nc2ccc(C(=O)OC)cc2)cs1,-11.7%
8,CC(OC(=O)Cc1ccc(F)cc1)C(=O)N1CCc2ccccc21 (configuration not stated),-3.73%
9,Cc1ccc2nc(SC(C)C(=O)NCc3ccco3)[nH]c2c1 (configuration not stated),46%
10,O=C(NC(=O)c1ccccc1)Nc1ccccc1O,50.8% (active)
11,COc1cc(/C=C(/NC(=O)c2ccc(Cl)cc2Cl)C(=O)O)cc(OC)c1OC,15.3%
12,COc1ccc(NC(=O)CC2C(=O)NC3CCCCC3N2C(=O)c2ccc(F)cc2)cc1 (configuration not stated),3.34%
13,O=C(Cn1c(NCCO)nc2ccccc21)c1ccc(Cl)cc1Cl,22.5%
14,O=C(Nc1ccc2c(c1)OCCO2)C1CCCN(c2ncccn2)C1 (configuration not stated),67.2% (active)
15,Cc1ccc(NC(=O)CSCC(=O)N2CCOCC2)cc1,-11.3%
16,C/C(=N/NC(=O)CCc1ccccc1)c1ccco1,-10.4%
17,O=C(COc1ccc(-n2cnnn2)cc1)Nc1ccccc1Cl,-14.3%
18,COc1ccc(CNC(=O)c2c[nH]c3c(OC)cc(OC)cc3c2=O)cc1,-46.6%
19,COC(=O)c1ccc(NCc2cc(O)ccc2O)cc1,88.9% (active)
20,CCN(CC)CCNC(=O)c1ccc(NS(=O)(=O)c2ccc3c(c2)OCCO3)cc1,2.79%
21,COc1ccc(NC(=O)CN(C)C(=O)/C=C/c2cn(Cc3ccccc3)nc2-c2cccnc2)cc1,-11.2%
22,CC(NC(=O)COC(=O)Cn1cc(C(F)(F)F)ccc1=O)c1ccccc1 (configuration not stated),19.7%
23,OCCNCCOc1ccc(Cl)c(Cl)c1,5.07%

row,SMILES,inhibition
1,Cc1ccc(S(=O)(=O)N2CCN(C(=O)c3ccccc3-c3nc4ccccc4s3)CC2)c(C)c1,-40.8%
2,C[C@@H]1CN([C@@H](C)CO)C(=O)CCCn2nncc2CO[C@H]1CN(C)Cc1ccc(C(F)(F)F)cc1,1.47%
3,CC(C)[C@H](NC(=O)c1ccccc1F)C(=O)Nc1cccc(S(=O)(=O)N2CCOCC2)c1,12.8%
4,Cc1ccc(S(=O)(=O)C(C#N)c2nc3ccccc3nc2N2CCCC2)cc1C (configuration not stated),12.6%
5,COc1cccc(-c2nc3nc(C)cc(C)n3c2NC2CCCCC2)c1,-20.7%
6,O=C(NCC1CCC(C(=O)O)CC1)OCc1ccccc1 (configuration not stated),3.36%
7,Cc1cc(C)nc(Nc2n[nH]c(-c3ccccc3N)n2)n1,53.5% (active)
8,CCOC(=O)Cc1csc(NC(=O)CN(C)S(=O)(=O)c2ccc3c(c2)CCC(=O)N3)n1,1.66%
9,CCOC(=O)C1CCCN(C(=O)C2CCN(S(=O)(=O)c3ccc(Cl)c(C(F)(F)F)c3)CC2)C1 (configuration not stated),-2.02%
10,COCCn1c(C)cc(C(=O)COC(=O)CNC(=O)c2ccco2)c1C,5.04%
11,CN1CCN(S(=O)(=O)c2cccc(C(=O)Nc3cccc(S(N)(=O)=O)c3)c2)CC1,14.8%
12,O=C(NC1CCCC1)C1c2ccccc2OCC(=O)N1CC(F)(F)F (configuration not stated),1.42%
13,COc1ccc(-c2cc(C(F)(F)F)nc(S(C)(=O)=O)n2)cc1OC,76.2% (active)
14,N#Cc1ccccc1CN1C(=O)S/C(=C/c2cccn2-c2cccc(C(=O)O)c2)C1=O,0.32%
15,O=C(c1ccc(F)cc1)n1c(=S)nc2ccccn21,78.2% (active)
16,N#Cc1ccc(-c2ccc(F)cc2)nc1Sc1ccccc1,-0.84%
17,CC1(C(=O)NS(=O)(=O)c2cccs2)CCN1C(=O)Cc1ccc(-c2ccccc2)cc1 (configuration not stated),6.14%
18,COc1ccc2nc(Nc3nc(-c4cc5ccccc5oc4=O)cs3)sc2c1,64.4% (active)
19,COc1cc2c(C(=O)O)c(C)n(C)c2c2ccccc12,14%
20,COC(=O)[C@@]1(Cc2ccc(F)cc2)[C@H]2c3cc(C(=O)N4CCCC4)n(Cc4ccc(OC(F)(F)F)cc4)c3C[C@H]2CN1C(=O)c1ccccc1,18.4%
21,O=[N+]([O-])c1cc(Br)c(O)c(/C=N/Nc2nc3ccccc3s2)c1,75.7% (active)
22,COc1cncc(-c2cnc3sc(NCCc4ccccn4)nn23)c1,64.8% (active)
23,CCN(CC)C(=O)c1sc2nc(-c3ccccc3)ccc2c1N,69.9% (active)

# — PubChem BioAssay AID1159606 (Sanford-Burnham Center for Chemical Genomics, 2016)
